TDP1 cell CPT = qHTS for Inhibitors of human tyrosyl-DNA phosphodiesterase 1 (TDP1): qHTS in cells in presence of CPT. chicken DT40 Tdp1-/-;hTDP1 cells + 20 nM CPT, ATP luminescence, 48 h. Potency, µM (series often up to 46.2 µM), inactives show at the top dose activity change, negative = growth inhibition, usual class: inhibitors. 420,000 compounds, 12% hits. AID 686979, 2013; further: nearly all actives have a fitted effect of over 55% in size
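Chicken DT40 Tdp1-/- cells complemented with human TDP1, 400 cells/well, exposed to compounds plus 20 nM camptothecin for at least 48 h at 37 C; viability read as ATP content by CellTiter-Glo luminescence.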
TDP1 cell noCPT = qHTS for Inhibitors of human tyrosyl-DNA phosphodiesterase 1 (TDP1): qHTS in cells in absence of CPT; DT40 Tdp1-/- hTDP1 cells, no CPT, ATP luminescence, 48 h; Potency, µM (doses to about 46.2 µM), inactives show at the highest dose activity change, negative = growth inhibition, usual class: inhibitors; 420,000 compounds, 15% hits; further: nearly all actives have a fitted effect of over 55% in size
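A cellular qHTS used chicken DT40 cells lacking endogenous Tdp1 but carrying stably transfected human TDP1. Compounds were applied without camptothecin, and cell growth kinetics were judged by ATP-dependent luminescence after ≥48 hr.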
KB-3-1 cytotox = qHTS assay for MDR1-selective chemotherapeutics: Primary screen using the parental adenocarcinoma cell KB-3-1 | KB-3-1 viability, CellTiter-Glo ATP luminescence, 72 h | Potency, µM (series often up to 46.1 µM), hits mostly cytotoxic | AID 1347075, 2019 | 400,000 compounds, 1.4% hits; further: nearly all actives have a fitted effect of over 60% in size
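Parental KB-3-1 adenocarcinoma cells in phenol-red-free DMEM with 10% FBS were pin-treated with compounds at several concentrations, incubated 72 h at 37 °C, and viability read by CellTiter-Glo luminescence; concentration-effect curves were fitted after normalization.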
HT1080-NT tox = qHTS for induction of synthetic lethality in tumor cells producing 2HG: qHTS for the HT-1080-NT fibrosarcoma cell line | 360,000 compounds, 1.6% hits | AID 686970, 2013 | Potency, µM (highest dose often 46.1 µM), for the others: top-dose activity, negative = less viability, actives largely listed as cytotoxic | HT-1080-NT fibrosarcoma viability, CellTiter-Glo ATP luminescence, 48 h;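 further: NT is the 2HG producing partner of a matched IDH1 knockdown line; 0% = DMSO-treated cells and -100% = media-only wells without cells; nearly all actives have a fitted effect of over 55% in size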
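Viability of the 2HG-overproducing fibrosarcoma line after 48 hours of compound exposure at 37 degrees C was determined by luminescence with CellTiter-Glo, and concentration-effect curves were then fitted and categorized.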
HT1080 IDH1KD tx = qHTS for induction of synthetic lethality in tumor cells producing 2HG: qHTS for the HT-1080-IDH1KD cell line; HT-1080 IDH1 knockdown viability, ATP luminescence, 48 h; Potency, µM (highest dose often 46.1 µM), inactives show at the highest dose activity, negative = toxicity, actives largely listed as cytotoxic; 360,000 compounds, 2% hits; AID 686971, 2013;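 further: 0% = DMSO wells and -100% = cell-free medium wells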
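Knockdown cells (IDH1KD HT-1080) received compounds 2 h after plating at 750 cells/well and were kept 48 h at 37 °C in 5% FBS RPMI. A CellTiter-Glo luminescence read gave % activity for curve fitting.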
KB-V1 cytotox = qHTS assay for MDR1-selective chemotherapeutics: Primary screen using the drug-selected MDR subline cells KB-V1 | KB-V1 MDR cells viability, CellTiter-Glo, 72 h | Potency, µM (highest dose often 46.1 µM), most hits filed as cytotoxic | 400,000 compounds, 3.4% hits; further: nearly all actives have a fitted effect of over 60% in size
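Compound-treated KB-V1 multidrug-resistant cells, 72 h, 37 degrees C; viability by CellTiter-Glo. Fitted qHTS curves give the values.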
Starred values were filed as active, the others as inactive; i = inactive; ? = inconclusive; / = no result shown; [ ] = dose if it differs, or a comment. A selection: hits, their analogues and other compounds. The true share with any hit is near 19%. The call rests on the fitted dose curve; in most records, active means well fitted curve in the direction sought with a large enough effect; inconclusive means small, poorly fitted or top-dose-only effect, or another doubt; inactive means no such curve, though single readings can be large; an effect the other way counts as inactive or inconclusive. Unless noted, on the % scale 0 is the no-effect control and ±100 the full control effect; potency means the concentration at half of the fitted maximal effect.

SMILES	TDP1 cell CPT	TDP1 cell noCPT	KB-3-1 cytotox	HT1080-NT tox	HT1080 IDH1KD tx	KB-V1 cytotox
CC(=O)C1=C(O)C(=O)N(c2cc(C(C)(C)C)on2)C1c1ccc(C(C)C)cc1 (centres undefined)	?	26µM*	i	-8%	-14%	i
CCN(CC(=O)Nc1c(F)cccc1F)C(=O)c1nc2nc(C)cc(C)n2n1	4%	3%	i	-9%	0%	i
COc1ccc(CCC(=O)O)cc1	-4%	-2%	i	/	/	i
COCC(C)n1c(SCC(=O)NC(=O)Nc2ccc3c(c2)OCCO3)nc2ccccc2c1=O (centres undefined)	?	?	i	-19%	16%[9.24 µM]	i
CCCOc1ccc(C(O)(CCC)CCN2CCCCC2)cc1 (centres undefined)	21µM*	23µM*	?	-4%	-4%	i
S=C(NC1CCCC1)N1CCN(C/C=C/c2ccccc2)CC1	?	21µM*	?	?	-3%	i
COc1cccc(-c2ccc3ncnc(NCc4cnc(C)cn4)c3c2)c1	23µM*	15µM*	/	/	/	/
Cc1ccc(S(=O)(=O)N2CCC(C(=O)Nc3ccc(S(=O)(=O)N4CCCC4)cc3)CC2)cc1C	?	18µM*	i	-19%	-18%	i
COc1ccc(-c2cc(C(=O)NCCc3ccccc3)c3c(-c4ccc(Cl)cc4)[nH]nc3n2)cc1	12µM*	10µM*	i	/	/	23µM*
NC(N)=N/N=C/c1cccc([N+](=O)[O-])c1O	11%	-5%	i	12%	12%	i
Cc1ccc(NC(=O)CN2CCCN(Cc3cc(C)ccc3C)S2(=O)=O)c(Cl)c1	18µM*	?	i	/	/	i
COc1ccc(-n2nc3c(N4CCCC(C(=O)NCc5ccc(C)cc5)C4)nnc(C)c3c2C)cc1 (centres undefined)	4.6µM*	3.3µM*	i	/	/	i
CCOC(=O)c1ccc(Oc2cc(C)nc(SC)n2)cc1	8.2µM*	9.2µM*	9.2µM*	16µM*	15µM*	9.2µM*
C=CC[C@@H](Cc1ccc(F)cc1)C(=O)OC[C@H]1CCCN1C(=O)[C@H](CC=C)CC(=O)N[C@H](CO)Cc1ccccc1	21µM*	?	i	-22%	-15%	i
CCc1cccc(C)c1Nc1c(-c2ccsc2)nc2ncccn12	5.8µM*	7.3µM*	i	/	/	i
Cc1nn(CC(=O)Nc2cccc(C(F)(F)F)c2)c(=O)c2cccn12	?	-15%	i	1%	-4%	i
COc1ccc(CNC(=O)C2CCN(C(=O)[C@@H]3Cc4ccccc4CN3)CC2)cc1	16µM*	?	i	1%	2%	i
COc1ccc(NC(=O)c2cnc(Nc3ccc(C)c(Cl)c3)c3ccccc23)c(OC)c1	-17%	-34%	i	/	/	i
COc1ccc(-c2onc(C)c2-c2cnn(-c3ccccc3)c2)c(O)c1	?	21µM*	i	-8%	?	i
Cc1c(C(=O)c2ccc(Cl)c(Cl)c2)cnc2cc3c(cc12)OCO3	?	?	i	-23%	-14%	?
CN1/C(=C\C(=O)CSc2nnc(N)s2)C(C)(C)c2ccccc21	?	21µM*	i	0%	-23%	i
CCOC(=O)c1cc(-c2ccccc2)n(CC(=O)NCc2ccccc2OC)c1C	16µM*	16µM*	/	/	/	/
C1CCCCCC2(CCCCC1)OCC(CN1CCOCC1)O2 (centres undefined)	?	23µM*	i	1%	-6%	?
CS(=O)(=O)N1CCC(N2CCN(Cc3ccccc3)C(=O)C2=O)CC1	5%	-14%	i	/	/	i
Cc1cc(C)nc(Nc2nc(C(N)Cc3ccc(Cl)cc3)cs2)n1 (centres undefined)	18µM*	18µM*	i	21µM*	15µM*	?
SMILES	TDP1 cell CPT	TDP1 cell noCPT	KB-3-1 cytotox	HT1080-NT tox	HT1080 IDH1KD tx	KB-V1 cytotox
COc1ccccc1CNc1nc(NCc2ccccc2OC)c2sccc2n1	12µM*	15µM*	?	21µM*	23µM*	?
CCC(C)c1ccc(NC(=O)c2cccnc2)cc1 (centres undefined)	?	-20%	i	-6%	?	21µM*
O=C(NC(=S)N1CCN(c2ccc([N+](=O)[O-])cc2Cl)CC1)c1ccco1	21µM*	16µM*	i	5%	0%	21µM*
COc1cccc(CNC(=O)CSc2cc(=O)n(C)c3ccccc23)c1	29%	4%	i	19%	26%	i
CC(C)CN(CCC(=O)O)CC(C)C	-12%	2%	i	10%	2%	i
CCN(CC)CCOC(=O)c1ccc(NC(=O)C(C)NC(=O)C23CC4CC(CC(C4)C2)C3)cc1 (centres undefined)	?	?	i	-1%	-4%	i
CC(C)C[C@@H](CN1CCC[C@H]1CN1C(=O)C(=O)NC[C@@H]1Cc1ccccc1)N1C[C@H](Cc2ccc(O)cc2)N(CCc2ccccc2)C(=O)C1=O	?	?	i	?	?	i
Cc1cccc(OCCn2c(SCC(N)=O)nc3ccccc32)c1	?	21µM*	i	/	/	i
C[C@@H]1COC(=O)[C@H](Cc2ccc(F)cc2)C/C=C\C[C@@H](CC(=O)NCCO)C(=O)N1	-1%	-10%	i	9%	6%	?
COc1cc(-c2nc3ccc4ccccc4c3c3c2CCC3)cc(OC)c1O	21µM*	16µM*	?	?	?	?
Nc1c([N+](=O)[O-])c(=O)oc2ccccc12	-21%	-10%	i	0%	18%	i
N#Cc1cccc(C(=O)C(=O)N2CCN(C(=O)OCc3ccccc3)CC2)c1	?	23µM*	i	28%	22%	?
O=C(NC1CC(=O)N(c2ccc3c(c2)OCCO3)C1)c1c(F)cccc1Cl (centres undefined)	6%	0%	/	/	/	/
Fc1ccc(Nc2nc(NCc3cccs3)nc3ccsc23)cc1	?	21µM*	i	?	0%	i
